40 compounds from PubChem BioAssay (EPA / NIEHS) can be followed below.

Structures are written as SMILES. Active and inactive are the calls of the source. Rule for the calls: active = hit-call score of the fitted dose curve at least 0.9, where 1 is the maximum; inactive = score below 0.9.

Heat shock factor protein 1 (Homo sapiens), sequence (Q00613 whole entry, looked up): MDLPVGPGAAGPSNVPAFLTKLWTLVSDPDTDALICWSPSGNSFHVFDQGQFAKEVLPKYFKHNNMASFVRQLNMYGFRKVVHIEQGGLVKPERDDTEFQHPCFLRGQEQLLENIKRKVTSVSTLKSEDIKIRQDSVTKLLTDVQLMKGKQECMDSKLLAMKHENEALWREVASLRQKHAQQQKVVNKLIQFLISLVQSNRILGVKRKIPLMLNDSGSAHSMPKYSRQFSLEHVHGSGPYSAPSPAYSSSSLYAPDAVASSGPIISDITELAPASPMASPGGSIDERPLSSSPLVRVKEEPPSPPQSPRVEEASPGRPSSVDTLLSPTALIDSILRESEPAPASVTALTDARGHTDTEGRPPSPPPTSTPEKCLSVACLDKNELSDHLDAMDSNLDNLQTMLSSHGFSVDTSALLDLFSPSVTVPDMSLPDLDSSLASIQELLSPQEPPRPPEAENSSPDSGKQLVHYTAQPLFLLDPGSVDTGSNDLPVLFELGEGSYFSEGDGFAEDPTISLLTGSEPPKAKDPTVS

In this assay the target is Heat shock factor protein 1 (Homo sapiens) (UniProt Q00613). The assay is described as follows: ATG_HSE_CIS: Attagene CIS-FACTORIAL HepG2 Assay for human Heat Shock Transcription Factor 1 (HSE) (AID 2282953). To be noted: HepG2 HSE cis-reporter, Attagene RNA transcription; actives raise or lower the signal. Here is the method:
ATG_CIS is a cell-based, multiplexed-readout assay that uses HepG2, a human liver cell line, with measurements taken at 24 hours after chemical dosing in a 24-well plate.ATG_HSE_CIS is one of 52 assay component(s) measured or calculated from the ATG_CIS assay. It is designed to make measurements of mRNA induction, a form of inducible reporter, as detected with fluorescence intensity signals by Reverse transcription polymerase chain reaction (RT-PCR) and Capillary electrophoresis technology.Data from the assay component ATG_HSE_CIS was analyzed into 1 assay endpoint. This assay endpoint, ATG_HSE_CIS, was analyzed with bidirectional fitting relative to DMSO as the negative control and baseline of activity. Using a type of inducible reporter, measures of mRNA for gain or loss-of-signal activity can be used to understand the reporter gene at the transcription factor-level as they relate to the gene HSF1. Furthermore, this assay endpoint can be referred to as a primary readout, because this assay has produced multiple assay endpoints where this one serves a reporter gene function. To generalize the intended target to other relatable targets, this assay endpoint is annotated to the dna binding intended target family, where the subfamily is heat shock protein.
Human liver HepG2 cells are transiently transfected with multiple reporter transcription units (MRTUs) in 6-well plates using FuGene 6 reagent (Roche; 3 ml FuGene/1 mg DNA). The MRTU constructs are regulated by a cis-regulating element (promoter). […] A major difference between the CIS and TRANS system is that in CIS activities of endogenous TFs are measured, whereas the TRANS assay evaluates changes in activities of exogenous, chimeric NR-Gal4 proteins. […] At the end of 24 hour incubation, total RNA was isolated using TriZol reagent (Invitrogen). The isolated RNA is then reverse-transcribed using oligo(dT) primer and Mo-MLV reverse transcriptase (Invitrogen) with DNAse I (Ambion) treatment for 30 min. The one-tenth of the produced cDNA was amplified by PCR using Taq DNA polymerase (Invitrogen) and two reporter sequence-specific primers. The PCR products were fluorescently labeled by primer extension with 6-arboxyfluorescein (6-FAM) 5'-labeled reporter sequence-specific primer (2 min at 95 C, 20 s at 68 C and 10 min at 72 C) and these products were digested with 5U of HpaI (New England Biolabs) for 2h at 37 C. The fragments were purified using Qiaquick PCR columns (Qiagen), analyzed on an ABI 3130xL genetic analyzer (Applied Biosystems) with peak positions identified by using a set of X-rhodamine (ROX)-labeled MapMarker1000 molecular weight standards (BioVentures). The raw capillary electrophoresis data was processed using Attagraph software (Attagene).
Regarding `O=c1c(O)c(-c2ccc(O)cc2)oc2cc(O)cc(O)c12`, the call was inactive.

As for `CC(C)(N=C=O)c1cccc(C(C)(C)N=C=O)c1`, the compound was classed as inactive.

With `C=CCOC(=O)CCCCCC`, the result was inactive.

With `OCc1cccc(Oc2ccccc2)c1`, the result was inactive.

In the case of `CCOCCOCCOCC`, the result was inactive.

Take `COc1ccc(CCC(C)=O)cc1`: the call was inactive.

For the compound `CCCC1O[C@@H]2C[C@H]3[C@@H]4CCC5=CC(=O)C=C[C@]5(C)[C@H]4[C@@H](O)C[C@]3(C)[C@]2(C(=O)CO)O1` (stereo not given in full), the compound was called inactive.

Consider `O=C(c1ccccc1)C(O)c1ccccc1` (stereo not given), for which the compound was classed as inactive.

Turning to `C[N+](C)(C)CCCCCC[N+](C)(C)C`, the compound was classed as inactive.

Take `C[Si]1(C)O[Si](C)(C)O[Si](C)(C)O1`: the compound was called inactive.

Take `CC(Oc1cc(Cl)ccc1Cl)C(=O)O` (stereo not given): the outcome was inactive.

`Cc1occc(=O)c1OC(=O)C(C)C`: the result was inactive.

Take `Brc1ccc(Br)c(Br)c1`: the compound was classed as inactive.

As to `COC(=O)c1ccc(OC)cc1`, the compound was called inactive.

As for `O=C(O)CCCCCCCCC(=O)O`, the compound was called inactive.

With `Cc1c(Cl)cccc1[N+](=O)[O-]`, the call was inactive.

As to `CCCCCCCCCC(C)C=O` (stereo not given), the call was inactive.

As to `C=C(C)C(=O)OCC(CC)(COC(=O)C(=C)C)COC(=O)C(=C)C`, the compound was called inactive.

Consider `O=C(O)c1ccc(O)cc1`, for which the compound was called inactive.

On to `CC1C2CC(CC2C2CCCC(O)C2)C1(C)C` (stereo not given), for which the compound was called inactive.

With `CCC(=O)OCCOc1ccccc1`, the compound was called inactive.

Take `CCCCCCC(C)(C)S`: the call was inactive.

Consider `C1CCOC1`, for which the call was inactive.

For `Nc1ccc(N)c2c1C(=O)c1ccccc1C2=O`, the result was inactive.

Regarding `COc1ccc(CCO)cc1`, the call was inactive.

As a reminder, the AC50 is the midpoint of the concentration-response curve, whichever way the signal moves. With `O=C(CC(=O)c1ccccc1)c1ccccc1`, the concentration at half-maximal activity (AC50) was 145 µM (active).

For the compound `N[C@@H](Cc1cc(I)c(Oc2cc(I)c(O)c(I)c2)c(I)c1)C(=O)O`, the call was inactive.

Turning to `CCCC(=O)C(CC)Sc1ccoc1C` (stereo not given), the outcome was inactive.

For `C=CC(=O)OCCCC`, the compound was called inactive.

Consider `CCOC(=O)C1OC1c1ccccc1` (stereo not given), for which the result was inactive.

With `CCCC(=O)c1ccccc1`, the compound was called inactive.

Turning to `CC1=CC[C@@]23C[C@@H]1C(C)(C)[C@@H]2CC[C@H]3C`, the compound was classed as inactive.

`Cc1ccc(C)o1`: the outcome was inactive.

As to `COC(C)(C)CCCC(C)CC=O` (stereo not given), the compound was classed as inactive.

With `CCc1cc(Cc2cc(CC)cc(C(C)(C)C)c2O)c(O)c(C(C)(C)C)c1`, the AC50 is 18.5 µM (active).

For the compound `CCCCCCCCCCCCCC(=O)OCC(O)CO` (stereo not given), the outcome was inactive.

`CS(=O)(=O)OCCCCOS(C)(=O)=O`: the compound was classed as inactive.

`CCCCCCCCc1ccc(S(=O)(=O)O)cc1`: the call was inactive.

As for `O=C(O)COCC(=O)O`, the compound was called inactive.

With `C#CC(C)(O)CC(C)C` (stereo not given), the compound was classed as inactive.
